This passage reports AC50 and outcome results from PubChem BioAssay (EPA / NIEHS).

Active and inactive are the calls of the source. The calls were made as follows: active = hit-call score of the fitted dose curve at least 0.9, where 1 is the maximum; inactive = score below 0.9.

Cytochrome P450 2C19 (Homo sapiens), sequence (P33261 whole entry, looked up): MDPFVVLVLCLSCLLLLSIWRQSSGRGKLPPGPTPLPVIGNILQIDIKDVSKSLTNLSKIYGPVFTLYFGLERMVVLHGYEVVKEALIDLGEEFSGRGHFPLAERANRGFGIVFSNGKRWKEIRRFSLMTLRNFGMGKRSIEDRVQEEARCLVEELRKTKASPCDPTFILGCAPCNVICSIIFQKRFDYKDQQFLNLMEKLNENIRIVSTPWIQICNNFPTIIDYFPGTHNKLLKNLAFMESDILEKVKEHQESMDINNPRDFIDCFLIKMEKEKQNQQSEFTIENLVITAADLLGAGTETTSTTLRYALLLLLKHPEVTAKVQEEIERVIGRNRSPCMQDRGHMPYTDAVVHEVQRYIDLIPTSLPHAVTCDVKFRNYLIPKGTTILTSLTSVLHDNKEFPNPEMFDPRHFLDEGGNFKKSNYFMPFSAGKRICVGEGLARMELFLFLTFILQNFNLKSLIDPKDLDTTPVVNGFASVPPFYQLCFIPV

Read-out in this test: Cytochrome P450 2C19 (Homo sapiens) (UniProt P33261)
In words: LTEA_HepaRG_CYP2C19: Life Technologies and Expression Analysis (LTEA) Assay for CYP2C19 using HepaRG (AID 2283482). To be noted: mRNA level, 48 h; actives raise or lower the signal. Here is the method:
LTEA_HepaRG is a cell based, multiplexed-readout assay that uses HepaRG, a human liver cell line, with measurements taken at 48 hours after chemical dosing on a 96-well plate.LTEA_HepaRG_CYP2C19 is one of 102 assay component(s) measured in the LTEA HepaRG cell culture assay. It is a marker of NR mediated metabolism.Data from the assay component LTEA_HepaRG_CYP2C19 was analyzed into 1 endpoint. This assay endpoint, LTEA_HepaRG_CYP2C19, was analyzed with bidirectional fitting relative to DMSO as the negative control and baseline of activity. Using a type of inducible reporter, measures of mRNA induction for gain or loss-of-signal activity can be used to understand regulation of transcription factor activity. To generalize the intended target to other relatable targets, this assay endpoint is annotated to the cyp intended target family, where the subfamily is xenobiotic metabolism.
A total of 1060 chemcials from the ToxCast library were tested in eight-point concentration-response experiments. Cell culture and cytotoxicity assays were conducted at Thermo Fisher Scientific's Custom Services facility (Madison, WI). A single lot of human HepaRG cells (Thermo Fisher Scientific, Frederick, MD) was used for the cell culture experiments. 96-well format collagen type I coated plates of human HepaRG cells were prepared using established methods. Briefly, cryopreserved HepaRG cells were thawed, plated at a density of approximately 100,000 cells/well in HepaRG Thaw, Plate, and General Purpose media (HPRG770, Thermo Fisher Scientific), and incubated for 48 hours. 0.5% DMSO was selected as vehicle control to balance the requisite need of DMSO in HepaRG cultures to maintain differentiation (for example, baseline metabolism, proportions of hepatocytes vs. cholangiocytes), while enabling further hepatic receptor pathway activation (for example, PXR and CAR) in response to chemical exposure. 48 hours after plating, the culture medium was replaced with HepaRG Serum-Free Incudtion Media. Cells were exposed to each test chemical in duplicate and maintained in CO2 incubators for another 48 hours. Chemical plates were thawed to room temperature and 200x concentrations of treatment groups were prepared. 8-point conentration-reponse curves were made with the highest exposure at 100 uM, followed by half-log dilutions, all in 0.5% DMSO. Each test plate contained variouse controls, induction positive controls (1mM phenobarbital), cytotoxicity positive controls ([…] aflatoxin B1), vehicle controls (0.5% DMSO), and total lysis controls (0.5% DMSO). Cell morphology images were taken using an Essen IncuCyte FLR automated microscope, with six 96-well plates imaged in about 24 minutes. Images were captured and exported and JPEG files. Spent culture media was transfered to black-well plates for the LDH assay, and remaining media was sorted at -80 C for later use. Cells were treated with RLT buffer and frozen until shipped for gene expression analysis. Total RNA was isolated from the cell suspension in 75 uL of Buffer RLT (Qiagen, Germantown, MD 20874) by Quintiles/Expression Analysis (Durham, NC) using a custom isolation procedure. Total RNA from each plate well was transferred to a preamplification plate. Fluidigm's 96.96 Dynamic ArrayTM (Fluidigm, Amsterdam, the Netherlands) technology was used for gene expression analyses by quantitative reverse transcription polymerase chain reaction (qRT-PCR, performed by Quintiles/Expression Analysis, Durham, NC)89. Standard TaqManTM Assays (Applied Biosystems/ThermoFisher Scientific, Foster City, CA) were used to assess the expression of 93 genes selected based on their selectivity and sensitivity to important hepatic receptors known to be modulated by environmental chemicals; importance in human hepatocyte functionality; and hepatotoxicity. […]
Regarding `Cc1[nH]nc2c1N=C(c1ccccc1Cl)c1cc([N+](=O)[O-])ccc1N2`, the AC50 is 4.24 µM (active). For `CCCCCCCCCCCCCCC`, the AC50 is 17.3 µM (active). As to `OCC(CO)(CBr)CBr`, the molecule was called inactive. Regarding `N=C(N)c1ccc(OCCCCCOc2ccc(C(=N)N)cc2)cc1`, the half-maximal activity concentration (AC50) is 6.53 µM (active). In the case of `CCCCC=O`, the molecule was called inactive. As for `CCC(C)c1ccccc1O` (stereo unspecified), the call was inactive.

As to `CCCCC(CC)C(=O)O` (stereo unspecified), the outcome was inactive. `CCCCCCCCCCCCOS(=O)(=O)O`: the concentration at half-maximal activity (AC50) is 82.1 µM (active).

Regarding `O=C1NS(=O)(=O)c2ccccc21`, the molecule was classed as inactive. Still for that read-out and setting: the entry for `CN(Cc1cnc2nc(N)nc(N)c2n1)c1ccc(C(=O)N[C@@H](CCC(=O)O)C(=O)O)cc1` is “inactive”. Take `CC(=O)Nc1ccc(O)cc1`: the outcome was inactive.

One may read the AC50 as the concentration at which the activity in the assay is half-maximal.
